# Legend:
# Assay in all cases: DAPPL (digital affinity profiling via proximity ligation, sequencing); 10 mM Tris-HCl pH 7.5, 50 mM NaCl, 1 mM DTT, 4% glycerol, room temperature, 30 min; GST-TFs on glutathione beads, 16-mer random dsDNA library, 0.1% formaldehyde crosslink after washing; high values mean tight binding
# [1] = target: T1, FEV (Homo sapiens, UniProt Q99581 1-238); conditions: protein: recombinant; tags: N-terminal GST; dsDNA, one strand shown
# T1 sequence: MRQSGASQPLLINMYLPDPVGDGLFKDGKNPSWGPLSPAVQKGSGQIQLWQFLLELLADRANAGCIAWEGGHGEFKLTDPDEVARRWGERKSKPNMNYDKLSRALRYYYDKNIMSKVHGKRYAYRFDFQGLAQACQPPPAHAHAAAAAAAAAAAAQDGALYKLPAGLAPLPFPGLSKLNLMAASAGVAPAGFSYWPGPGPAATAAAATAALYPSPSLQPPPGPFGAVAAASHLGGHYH
# Procedure, shortened: (§1)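 Yeast served to express human transcription factors as GST fusions, which were then captured on glutathione beads and labelled with DNA barcodes. Pooled with a tag-only sample, they were incubated with 200 nmole of a 16-mer random double-stranded DNA library for 30 min at room temperature in Tris/NaCl/DTT/glycerol buffer, washed, crosslinked with 0.1% formaldehyde, ligated by proximity, amplified by PCR and sequenced. Dividing each hexamer's read frequency for a factor by its frequency for the tag-only sample gives the binding signal.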
# [2] = target: ETV5 (Homo sapiens, UniProt P41161 1-510); conditions: protein: recombinant; tags: N-terminal GST; dsDNA, one strand shown
# Procedure, shortened: as §1
# [3] = target: HSF1 (Homo sapiens, UniProt Q00613 1-529); conditions: protein: recombinant; tags: N-terminal GST; chain copies: 3; dsDNA, one strand shown
# Procedure, shortened: as §1
# [4] = target: T2, SPIC (Homo sapiens, UniProt Q8N5J4 1-248); conditions: protein: recombinant; tags: N-terminal GST; dsDNA, one strand shown
# T2 sequence: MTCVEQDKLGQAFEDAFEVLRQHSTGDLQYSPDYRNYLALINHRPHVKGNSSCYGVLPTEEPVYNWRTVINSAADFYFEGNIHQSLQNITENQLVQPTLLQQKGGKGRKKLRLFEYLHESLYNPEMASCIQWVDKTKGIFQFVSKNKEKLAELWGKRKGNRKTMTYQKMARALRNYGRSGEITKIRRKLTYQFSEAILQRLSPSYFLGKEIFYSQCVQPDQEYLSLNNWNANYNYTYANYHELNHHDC
# Procedure, shortened: as §1
# [5] = target: ELF4 (Homo sapiens, UniProt Q99607 1-663); conditions: protein: recombinant; tags: N-terminal GST; dsDNA, one strand shown
# Procedure, shortened: as §1
# [6] = target: T3, ELK4 (Homo sapiens, UniProt P28324-2 1-405); conditions: protein: recombinant; tags: N-terminal GST; dsDNA, one strand shown
# T3 sequence: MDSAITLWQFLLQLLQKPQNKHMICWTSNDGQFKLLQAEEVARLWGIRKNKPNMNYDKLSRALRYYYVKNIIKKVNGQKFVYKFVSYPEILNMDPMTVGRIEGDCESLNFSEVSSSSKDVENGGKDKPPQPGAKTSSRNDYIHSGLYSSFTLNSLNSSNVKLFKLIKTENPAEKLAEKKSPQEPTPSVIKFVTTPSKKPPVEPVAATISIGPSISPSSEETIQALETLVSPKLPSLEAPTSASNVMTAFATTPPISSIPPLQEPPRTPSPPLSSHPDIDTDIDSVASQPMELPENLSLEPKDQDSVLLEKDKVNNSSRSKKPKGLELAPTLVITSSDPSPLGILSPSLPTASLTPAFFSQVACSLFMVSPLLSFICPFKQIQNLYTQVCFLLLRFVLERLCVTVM
# Procedure, shortened: as §1
# [7] = target: T4, ETV2 (Homo sapiens, UniProt O00321 1-342); conditions: protein: recombinant; tags: N-terminal GST; dsDNA, one strand shown
# T4 sequence: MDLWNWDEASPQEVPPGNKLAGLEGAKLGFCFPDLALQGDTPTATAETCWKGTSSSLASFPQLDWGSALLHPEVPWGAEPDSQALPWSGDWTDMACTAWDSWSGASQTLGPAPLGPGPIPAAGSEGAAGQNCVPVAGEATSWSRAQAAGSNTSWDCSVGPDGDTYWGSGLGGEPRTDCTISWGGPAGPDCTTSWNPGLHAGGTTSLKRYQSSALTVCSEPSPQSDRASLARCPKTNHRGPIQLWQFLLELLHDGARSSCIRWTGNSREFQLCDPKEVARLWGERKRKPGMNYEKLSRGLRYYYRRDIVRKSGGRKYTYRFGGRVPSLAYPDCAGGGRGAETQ
# Procedure, shortened: as §1
# [8] = target: T5, ELF3 (Homo sapiens, UniProt P78545 1-371); conditions: protein: recombinant; tags: N-terminal GST; dsDNA, one strand shown
# T5 sequence: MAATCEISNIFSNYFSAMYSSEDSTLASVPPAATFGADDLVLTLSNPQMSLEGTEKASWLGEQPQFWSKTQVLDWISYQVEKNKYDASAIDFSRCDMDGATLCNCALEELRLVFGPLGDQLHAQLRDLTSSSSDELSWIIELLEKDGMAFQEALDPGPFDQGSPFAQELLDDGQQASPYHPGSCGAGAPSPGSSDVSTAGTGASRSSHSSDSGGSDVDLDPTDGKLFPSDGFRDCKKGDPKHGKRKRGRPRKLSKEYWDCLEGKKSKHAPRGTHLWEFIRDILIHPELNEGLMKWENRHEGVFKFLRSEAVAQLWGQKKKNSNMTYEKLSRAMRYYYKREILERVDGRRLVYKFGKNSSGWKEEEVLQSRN
# Procedure, shortened: as §1
# [9] = target: CRX (Homo sapiens, UniProt O43186 1-299); conditions: protein: recombinant; tags: N-terminal GST; dsDNA, one strand shown
# Procedure, shortened: as §1
# [10] = target: ETV1 (Homo sapiens, UniProt P50549 1-477); conditions: protein: recombinant; tags: N-terminal GST; dsDNA, one strand shown
# Procedure, shortened: as §1
# HSF1, sequence (Q00613 whole entry): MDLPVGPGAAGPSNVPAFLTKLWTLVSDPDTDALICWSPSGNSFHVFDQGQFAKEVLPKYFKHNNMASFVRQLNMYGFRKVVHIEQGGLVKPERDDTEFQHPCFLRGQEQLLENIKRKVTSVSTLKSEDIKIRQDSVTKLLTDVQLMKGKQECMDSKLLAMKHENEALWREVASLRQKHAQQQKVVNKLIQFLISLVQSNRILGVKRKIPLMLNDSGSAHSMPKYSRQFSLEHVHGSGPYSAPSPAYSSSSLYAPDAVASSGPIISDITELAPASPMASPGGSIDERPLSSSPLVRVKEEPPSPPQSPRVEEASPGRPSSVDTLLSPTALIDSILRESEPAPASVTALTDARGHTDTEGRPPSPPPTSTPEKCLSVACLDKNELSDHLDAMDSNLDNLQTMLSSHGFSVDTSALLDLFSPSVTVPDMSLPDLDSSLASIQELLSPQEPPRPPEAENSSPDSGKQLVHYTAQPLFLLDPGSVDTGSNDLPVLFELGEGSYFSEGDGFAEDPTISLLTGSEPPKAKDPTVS
# ETV5, sequence (P41161 whole entry): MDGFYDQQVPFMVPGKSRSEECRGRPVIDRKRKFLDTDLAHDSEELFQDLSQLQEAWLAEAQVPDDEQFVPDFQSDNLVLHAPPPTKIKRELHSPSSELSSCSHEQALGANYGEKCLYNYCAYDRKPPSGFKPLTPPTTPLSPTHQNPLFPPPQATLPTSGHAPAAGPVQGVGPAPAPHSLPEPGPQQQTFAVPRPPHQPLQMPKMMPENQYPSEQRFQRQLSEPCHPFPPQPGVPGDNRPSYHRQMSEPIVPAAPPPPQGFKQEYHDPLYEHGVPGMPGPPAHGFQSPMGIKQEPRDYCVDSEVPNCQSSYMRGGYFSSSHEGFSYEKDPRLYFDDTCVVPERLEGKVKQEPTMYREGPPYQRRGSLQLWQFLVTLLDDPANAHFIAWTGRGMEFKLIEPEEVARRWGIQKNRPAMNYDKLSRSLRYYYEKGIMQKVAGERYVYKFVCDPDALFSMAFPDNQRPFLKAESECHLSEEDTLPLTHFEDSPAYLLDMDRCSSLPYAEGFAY
# ETV1, sequence (P50549 whole entry): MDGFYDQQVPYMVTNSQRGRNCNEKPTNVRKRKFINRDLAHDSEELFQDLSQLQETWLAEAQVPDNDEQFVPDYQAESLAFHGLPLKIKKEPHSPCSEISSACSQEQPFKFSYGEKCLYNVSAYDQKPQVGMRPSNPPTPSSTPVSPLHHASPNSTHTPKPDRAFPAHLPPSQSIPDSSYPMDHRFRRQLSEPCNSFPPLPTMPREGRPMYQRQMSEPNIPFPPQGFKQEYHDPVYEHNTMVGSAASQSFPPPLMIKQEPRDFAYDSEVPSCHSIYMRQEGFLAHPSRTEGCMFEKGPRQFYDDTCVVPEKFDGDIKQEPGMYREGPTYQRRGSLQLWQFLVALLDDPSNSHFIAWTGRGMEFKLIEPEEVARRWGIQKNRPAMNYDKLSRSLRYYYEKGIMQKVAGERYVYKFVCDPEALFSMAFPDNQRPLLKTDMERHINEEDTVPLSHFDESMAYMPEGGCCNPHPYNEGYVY
# ELF4, sequence (Q99607 whole entry): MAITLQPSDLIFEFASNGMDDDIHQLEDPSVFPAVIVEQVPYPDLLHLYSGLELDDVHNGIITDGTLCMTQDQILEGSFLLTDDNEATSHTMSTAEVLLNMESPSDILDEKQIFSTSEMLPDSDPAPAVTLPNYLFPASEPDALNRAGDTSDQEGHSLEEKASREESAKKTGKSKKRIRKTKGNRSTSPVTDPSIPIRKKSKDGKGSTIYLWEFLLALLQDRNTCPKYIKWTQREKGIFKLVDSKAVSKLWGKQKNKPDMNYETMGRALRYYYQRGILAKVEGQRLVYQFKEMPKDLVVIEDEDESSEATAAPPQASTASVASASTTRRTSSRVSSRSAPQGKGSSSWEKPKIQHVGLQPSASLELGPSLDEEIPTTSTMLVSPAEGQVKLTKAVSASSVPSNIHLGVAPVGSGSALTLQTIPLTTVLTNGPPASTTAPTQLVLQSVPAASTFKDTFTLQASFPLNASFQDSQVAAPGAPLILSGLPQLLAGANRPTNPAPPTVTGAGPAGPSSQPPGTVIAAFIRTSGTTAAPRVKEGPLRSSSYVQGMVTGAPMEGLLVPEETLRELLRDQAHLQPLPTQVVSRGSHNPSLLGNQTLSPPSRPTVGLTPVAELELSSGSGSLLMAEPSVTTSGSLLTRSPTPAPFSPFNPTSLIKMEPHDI
# CRX, sequence (O43186 whole entry): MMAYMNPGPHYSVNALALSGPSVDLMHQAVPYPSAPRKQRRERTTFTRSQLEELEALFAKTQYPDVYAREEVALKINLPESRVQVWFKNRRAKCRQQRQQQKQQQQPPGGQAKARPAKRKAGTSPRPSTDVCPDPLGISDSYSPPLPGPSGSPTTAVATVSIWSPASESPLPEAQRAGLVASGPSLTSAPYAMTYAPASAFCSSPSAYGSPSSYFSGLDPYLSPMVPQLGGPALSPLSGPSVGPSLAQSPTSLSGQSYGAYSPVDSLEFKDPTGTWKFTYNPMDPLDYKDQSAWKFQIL
Sequence,binding signal [1],binding signal [2],binding signal [3],binding signal [4],binding signal [5],binding signal [6],binding signal [7],binding signal [8],binding signal [9],binding signal [10]
TAAGTT,"1.24 fold enrichment (6-mer frequency, TF over GST control)","1.37 fold enrichment (6-mer frequency, TF over GST control)","1.45 fold enrichment (6-mer frequency, TF over GST control)","1.36 fold enrichment (6-mer frequency, TF over GST control)","1.34 fold enrichment (6-mer frequency, TF over GST control)","1.22 fold enrichment (6-mer frequency, TF over GST control)","1.25 fold enrichment (6-mer frequency, TF over GST control)","1.09 fold enrichment (6-mer frequency, TF over GST control)","1.94 fold enrichment (6-mer frequency, TF over GST control)","1.34 fold enrichment (6-mer frequency, TF over GST control)"
CACTTA,"1.19 fold enrichment (6-mer frequency, TF over GST control)","1.2 fold enrichment (6-mer frequency, TF over GST control)","1.26 fold enrichment (6-mer frequency, TF over GST control)","1.08 fold enrichment (6-mer frequency, TF over GST control)","1.19 fold enrichment (6-mer frequency, TF over GST control)","1.13 fold enrichment (6-mer frequency, TF over GST control)","1.21 fold enrichment (6-mer frequency, TF over GST control)","1.24 fold enrichment (6-mer frequency, TF over GST control)","1.62 fold enrichment (6-mer frequency, TF over GST control)","1.25 fold enrichment (6-mer frequency, TF over GST control)"
TAGCTT,"1.2 fold enrichment (6-mer frequency, TF over GST control)","1.31 fold enrichment (6-mer frequency, TF over GST control)","1.4 fold enrichment (6-mer frequency, TF over GST control)","1.28 fold enrichment (6-mer frequency, TF over GST control)","1.1 fold enrichment (6-mer frequency, TF over GST control)","1.21 fold enrichment (6-mer frequency, TF over GST control)","1.15 fold enrichment (6-mer frequency, TF over GST control)","1.33 fold enrichment (6-mer frequency, TF over GST control)","1.83 fold enrichment (6-mer frequency, TF over GST control)","1.2 fold enrichment (6-mer frequency, TF over GST control)"
AACCCC,"1.24 fold enrichment (6-mer frequency, TF over GST control)","1.14 fold enrichment (6-mer frequency, TF over GST control)","1.03 fold enrichment (6-mer frequency, TF over GST control)","1.33 fold enrichment (6-mer frequency, TF over GST control)","1.29 fold enrichment (6-mer frequency, TF over GST control)","1.36 fold enrichment (6-mer frequency, TF over GST control)","1.18 fold enrichment (6-mer frequency, TF over GST control)","1.22 fold enrichment (6-mer frequency, TF over GST control)","1.21 fold enrichment (6-mer frequency, TF over GST control)","1.08 fold enrichment (6-mer frequency, TF over GST control)"
TACCTA,"1.2 fold enrichment (6-mer frequency, TF over GST control)","1.31 fold enrichment (6-mer frequency, TF over GST control)","1.28 fold enrichment (6-mer frequency, TF over GST control)","1.19 fold enrichment (6-mer frequency, TF over GST control)","1.3 fold enrichment (6-mer frequency, TF over GST control)","1.35 fold enrichment (6-mer frequency, TF over GST control)","1.21 fold enrichment (6-mer frequency, TF over GST control)","1.3 fold enrichment (6-mer frequency, TF over GST control)","1.55 fold enrichment (6-mer frequency, TF over GST control)","1.34 fold enrichment (6-mer frequency, TF over GST control)"
GATTAC,"1.05 fold enrichment (6-mer frequency, TF over GST control)","1.06 fold enrichment (6-mer frequency, TF over GST control)","2.08 fold enrichment (6-mer frequency, TF over GST control)","1.13 fold enrichment (6-mer frequency, TF over GST control)","1.08 fold enrichment (6-mer frequency, TF over GST control)","1.23 fold enrichment (6-mer frequency, TF over GST control)","1.1 fold enrichment (6-mer frequency, TF over GST control)","1.04 fold enrichment (6-mer frequency, TF over GST control)","3.27 fold enrichment (6-mer frequency, TF over GST control)","1.1 fold enrichment (6-mer frequency, TF over GST control)"
ACAGCT,"1.07 fold enrichment (6-mer frequency, TF over GST control)","1.02 fold enrichment (6-mer frequency, TF over GST control)","1.07 fold enrichment (6-mer frequency, TF over GST control)","1.11 fold enrichment (6-mer frequency, TF over GST control)","1.15 fold enrichment (6-mer frequency, TF over GST control)","1.13 fold enrichment (6-mer frequency, TF over GST control)","1.16 fold enrichment (6-mer frequency, TF over GST control)","1.36 fold enrichment (6-mer frequency, TF over GST control)","1.18 fold enrichment (6-mer frequency, TF over GST control)","1.08 fold enrichment (6-mer frequency, TF over GST control)"
ACCAAT,"1.25 fold enrichment (6-mer frequency, TF over GST control)","1.24 fold enrichment (6-mer frequency, TF over GST control)","1.16 fold enrichment (6-mer frequency, TF over GST control)","1.31 fold enrichment (6-mer frequency, TF over GST control)","1.38 fold enrichment (6-mer frequency, TF over GST control)","1.35 fold enrichment (6-mer frequency, TF over GST control)","1.13 fold enrichment (6-mer frequency, TF over GST control)","1.28 fold enrichment (6-mer frequency, TF over GST control)","1.16 fold enrichment (6-mer frequency, TF over GST control)","1.3 fold enrichment (6-mer frequency, TF over GST control)"

# Reference: article PMC7862700, “An all-to-all approach to the identification of sequence-specific readers for epigenetic DNA modifications on cytosine”
